Test results taken from PubChem BioAssay (NCI).
Compounds without any hit were thinned out: in the full panel of roughly 83,000, 20% have a hit.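 Percent growth is the endpoint: 0 to 100 indicates growth inhibition (40 means 60% inhibition), 0 means no net growth, and negative values indicate cell death.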

Assays:
Experiment in all cases: NCI-60 one-dose screen, 48 h (100 = growth as untreated, 0 = no growth, -100 = all killed)
Details in all cases: 10 µM; active = growth percent below 10; inactive = the rest
NCI-H23 lung = system: NCI-H23 lung
NCI-H226 lung = system: NCI-H226 lung
NCI-H322M lung = system: NCI-H322M lung
HOP-62 NSCLC = system: HOP-62 NSCLC
NCI-H460 lung = system: NCI-H460 lung
HOP-92 NSCLC = system: HOP-92 NSCLC
A549/ATCC NSCLC = system: A549/ATCC NSCLC
COLO 205 colon = system: COLO 205 colon
DU-145 prostate = system: DU-145 prostate
K-562 leukemia = system: K-562 leukemia
MALME-3M melanoma = system: MALME-3M melanoma
MDA-MB-231 breast = system: MDA-MB-231 breast
RXF 393 renal = system: RXF 393 renal
SF-268 CNS = system: SF-268 CNS
SF-295 CNS = system: SF-295 CNS
SF-539 CNS = system: SF-539 CNS
UACC-257 melanoma = system: UACC-257 melanoma
M14 melanoma = system: M14 melanoma
786-0 renal = system: 786-0 renal

Measured: growth

CC(O)COc1ccc(-c2ccccc2)cc1 (centres undefined)
inactive: NCI-H23 lung 108% | NCI-H226 lung 104% | NCI-H322M lung 112% | HOP-62 NSCLC 102% | NCI-H460 lung 99.2% | HOP-92 NSCLC 92.7% | A549/ATCC NSCLC 107% | COLO 205 colon 110% | DU-145 prostate 108% | K-562 leukemia 102% | MALME-3M melanoma 115% | MDA-MB-231 breast 96.6% | RXF 393 renal 106% | SF-268 CNS 99.4% | SF-295 CNS 107% | SF-539 CNS 104% | UACC-257 melanoma 119% | M14 melanoma 108%

CCCOC(=O)C(O)c1ccccc1 (centres undefined)
inactive: NCI-H23 lung 106% | NCI-H226 lung 105% | NCI-H322M lung 132% | HOP-62 NSCLC 99.8% | NCI-H460 lung 107% | HOP-92 NSCLC 95% | A549/ATCC NSCLC 126% | COLO 205 colon 115% | DU-145 prostate 113% | K-562 leukemia 129% | MALME-3M melanoma 96.8% | MDA-MB-231 breast 90% | RXF 393 renal 111% | SF-268 CNS 99.7% | SF-295 CNS 109% | SF-539 CNS 101% | UACC-257 melanoma 108% | M14 melanoma 93.8%

CC1NC(=O)NC1CCCCCC(=O)O (centres undefined)
inactive: NCI-H23 lung 100% | NCI-H226 lung 103% | NCI-H322M lung 132% | HOP-62 NSCLC 104% | NCI-H460 lung 111% | HOP-92 NSCLC 72.9% | A549/ATCC NSCLC 94.9% | COLO 205 colon 110% | DU-145 prostate 108% | K-562 leukemia 125% | MALME-3M melanoma 106% | MDA-MB-231 breast 91.4% | RXF 393 renal 105% | SF-268 CNS 96.5% | SF-539 CNS 105% | UACC-257 melanoma 86.6% | M14 melanoma 95%

Nc1ccc(NC(=O)c2cccc(N)c2)cc1
inactive: NCI-H23 lung 96.7% | NCI-H226 lung 99.1% | NCI-H322M lung 95.2% | HOP-62 NSCLC 86.5% | NCI-H460 lung 101% | HOP-92 NSCLC 81.1% | A549/ATCC NSCLC 47.6% | 786-0 renal 101% | COLO 205 colon 114% | DU-145 prostate 108% | MALME-3M melanoma 85.7% | MDA-MB-231 breast 97.1% | SF-268 CNS 102% | SF-295 CNS 92.5% | SF-539 CNS 96.3% | M14 melanoma 104%

CC(C)OC(C(=O)O)c1ccccc1 (centres undefined)
inactive: NCI-H23 lung 101% | NCI-H226 lung 108% | NCI-H322M lung 117% | HOP-62 NSCLC 91.1% | NCI-H460 lung 109% | HOP-92 NSCLC 81.3% | A549/ATCC NSCLC 105% | COLO 205 colon 111% | DU-145 prostate 113% | K-562 leukemia 124% | MALME-3M melanoma 133% | MDA-MB-231 breast 99.3% | RXF 393 renal 117% | SF-268 CNS 104% | SF-295 CNS 138% | SF-539 CNS 102% | UACC-257 melanoma 116%

OCC1OC(OC2C(O)C(CO)OC2(CO)OC2OC(CO)C(O)C(O)C2O)C(O)C(O)C1O (centres undefined)
inactive: NCI-H23 lung 103% | NCI-H226 lung 115% | NCI-H322M lung 120% | HOP-62 NSCLC 98.6% | NCI-H460 lung 111% | HOP-92 NSCLC 90.3% | A549/ATCC NSCLC 98% | COLO 205 colon 117% | DU-145 prostate 116% | K-562 leukemia 139% | MALME-3M melanoma 138% | MDA-MB-231 breast 99.6% | RXF 393 renal 118% | SF-268 CNS 106% | SF-295 CNS 131% | SF-539 CNS 96.9% | UACC-257 melanoma 97.6%

CCCC1(c2ccccc2)NC(=O)NC1=O (centres undefined)
inactive: NCI-H23 lung 110% | NCI-H226 lung 97% | NCI-H322M lung 124% | HOP-62 NSCLC 102% | NCI-H460 lung 109% | HOP-92 NSCLC 78.4% | A549/ATCC NSCLC 119% | COLO 205 colon 114% | DU-145 prostate 108% | K-562 leukemia 135% | MALME-3M melanoma 121% | MDA-MB-231 breast 95.2% | RXF 393 renal 109% | SF-268 CNS 98.3% | SF-295 CNS 122% | SF-539 CNS 100% | UACC-257 melanoma 108%

CCCCCCCCOC(=O)c1ccccn1
inactive: NCI-H23 lung 91.5% | NCI-H226 lung 104% | NCI-H322M lung 98.9% | HOP-62 NSCLC 93.5% | NCI-H460 lung 109% | HOP-92 NSCLC 107% | A549/ATCC NSCLC 107% | COLO 205 colon 106% | DU-145 prostate 102% | K-562 leukemia 115% | MALME-3M melanoma 117% | MDA-MB-231 breast 95.2% | RXF 393 renal 116% | SF-268 CNS 97.6% | SF-295 CNS 133% | SF-539 CNS 96.9% | UACC-257 melanoma 107%

CC(C)C1CCCCC1O (centres undefined)
inactive: NCI-H23 lung 95.4% | NCI-H226 lung 112% | NCI-H322M lung 124% | HOP-62 NSCLC 102% | NCI-H460 lung 109% | HOP-92 NSCLC 101% | A549/ATCC NSCLC 102% | COLO 205 colon 108% | DU-145 prostate 113% | K-562 leukemia 164% | MALME-3M melanoma 117% | MDA-MB-231 breast 99.4% | RXF 393 renal 112% | SF-268 CNS 99.5% | SF-295 CNS 111% | SF-539 CNS 101% | UACC-257 melanoma 101%
